# Tests used:
# Test in all cases: PBM binding z-score (relative to random genomic background probes); higher = stronger binding; sequences stand for … in GC…GCGATTGACAGCGTAGAATGAAGG
# [1] = tested on: FXR:RXRa (NR concentration 270 nM, RXRa partner concentration 90 nM)
# Summary of the method: (§1)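 Probes were double-stranded and carried 34-nt variable regions with direct-repeat seeds, single-nucleotide variants, half-site ablations and random human genomic background sequences, printed on custom Agilent 4×180K protein-binding microarrays. Arrays were incubated 1 h with ligand-free nuclear receptor dimers in PBS pH 7.4, 2% milk, 0.02% Triton X-100, 1 mM DTT, 0.2 mg/mL BSA and 0.4 mg/ml salmon testes DNA. Antibodies against each partner (one per run) detected binding, and scanned fluorescence was regression-normalized. Binding z-scores use the random background probes as reference.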
# [2] = tested on: LXRa:RXRa (NR concentration 270 nM, RXRa partner concentration 90 nM)
# Summary of the method: as §1
# [3] = tested on: LXRa homodimer (NR concentration 270 nM)
# Summary of the method: as §1
# [4] = tested on: LXRb:RXRa (NR concentration 270 nM, RXRa partner concentration 90 nM)
# Summary of the method: as §1
# [5] = tested on: LXRb homodimer (NR concentration 270 nM)
# Summary of the method: as §1
# [6] = tested on: PPARa:RXRa (NR concentration 270 nM, RXRa partner concentration 90 nM)
# Summary of the method: as §1
# [7] = tested on: PPARg:RXRa (NR concentration 180 nM, RXRa partner concentration 90 nM)
# Summary of the method: as §1
# [8] = tested on: PPARg:RXRa 270nM:90nM, anti-RXR (NR concentration 270 nM, RXRa partner concentration 90 nM)
# Summary of the method: as §1
# [9] = tested on: PPARg:RXRa 30nM:10nM, anti-RXR (NR concentration 30 nM, RXRa partner concentration 10 nM)
# Summary of the method: as §1
# [10] = tested on: PPARg:RXRa 90nM:30nM, anti-RXR (NR concentration 90 nM, RXRa partner concentration 30 nM)
# Summary of the method: as §1
# [11] = tested on: PPARg:RXRa DBDmut IVT, anti-RXR (DBD mutation: RXRa K156A/R161A, NR concentration 270 nM, RXRa partner concentration 90 nM)
# Summary of the method: as §1
# [12] = tested on: PPARg:RXRa IVT, anti-PPARg (NR concentration 270 nM, RXRa partner concentration 90 nM)
# Summary of the method: as §1
# [13] = tested on: PPARg DBDmut:RXRa IVT, anti-PPARg (DBD mutation: PPARg1 K132A/R137A, NR concentration 270 nM, RXRa partner concentration 90 nM)
# Summary of the method: as §1
# [14] = tested on: PPARg DBDmut IVT, anti-PPARg (DBD mutation: PPARg1 K132A/R137A, NR concentration 270 nM)
# Summary of the method: as §1
# [15] = tested on: PPARg homodimer (NR concentration 180 nM)
# Summary of the method: as §1
# [16] = tested on: PXR:RXRa (NR concentration 270 nM, RXRa partner concentration 90 nM)
# Summary of the method: as §1
# [17] = tested on: PXR homodimer (NR concentration 270 nM)
# Summary of the method: as §1
# [18] = tested on: RARa:RXR (NR concentration 270 nM, RXRa partner concentration 90 nM)
# Summary of the method: as §1
# [19] = tested on: RARa homodimer (NR concentration 270 nM)
# Summary of the method: as §1
# [20] = tested on: RARb:RXRa (NR concentration 270 nM, RXRa partner concentration 90 nM)
# Summary of the method: as §1
Sequence,PBM binding z-score [1],PBM binding z-score [2],PBM binding z-score [3],PBM binding z-score [4],PBM binding z-score [5],PBM binding z-score [6],PBM binding z-score [7],PBM binding z-score [8],PBM binding z-score [9],PBM binding z-score [10],PBM binding z-score [11],PBM binding z-score [12],PBM binding z-score [13],PBM binding z-score [14],PBM binding z-score [15],PBM binding z-score [16],PBM binding z-score [17],PBM binding z-score [18],PBM binding z-score [19],PBM binding z-score [20]
TTACCAAGGTGAAGGTCATTGATCCCTCTGTAGA,4.39,4.39,2.26,3.7,-0.235,4.36,5.26,5.49,3.52,5.38,2.03,4.57,1.28,-0.00818,2.06,3.74,0.712,3.95,0.469,3.88
GGAACGAGGGCAAGGTGATAGCAGAGTTTGATGG,0.873,0.623,-0.0759,0.183,-0.496,1.74,1.76,1.89,0.199,1.19,3.43,3.26,-0.452,-0.737,0.922,0.851,1.06,0.793,0.23,2.78
TCGAGTAGGTTAGTAGGGGCATTCAGCCAACATA,0.292,-0.0612,-0.0759,0.774,-0.216,1.29,1.01,1.82,0.971,1.35,2.98,3.4,0.408,0.00263,0.668,0.244,0.000181,0.287,0.25,0.637
CAAACTAGGTCATCGGAAGGTCAAAGTCCGCATG,6.11,5.83,5.44,4.82,1.45,6.01,8.72,7.35,5.14,7.04,7.98,8.45,2.01,2.98,5.96,5.37,1.97,6.84,1.67,4.97
CGTCAAAGTTCTACTAAGGTAACGTAAAGCACGC,1.91,-0.151,-0.14,0.0598,-0.14,0.277,0.459,0.289,0.196,0.185,0.0553,0.848,0.246,0.834,0.249,0.134,-0.028,0.398,-0.131,0.603
CCTAGTTGGTCAAGTTCACACACGCTATAGGTAC,1.66,2.31,1.74,2.18,0.695,2.19,1.3,1.5,0.803,1.16,1.95,1.82,0.944,1.02,2.59,3.63,5.51,2.27,1.56,2.92

# From the supplement of paper PMC6555819
